This assay has as its system Potassium Channel [KATP]. Description: off-target binding and CYP450 inhibition panel, profiling panel, selectivity assay for S1P4 antagonist project, biochemical, Ricerca HitProfilingScreen (AID 489017). The note with it: Ricerca receptor/enzyme binding panel plus CYP450, at 10 µM, stronger effect = higher value.

Unmarked numbers belong to inactive results. How the calls were made is not given here.

In general, inhibition refers to the relative decrease from the control value, in per cent. Take `CCc1cccc(CC)c1NC(=O)c1ccc(-c2cc(Cl)ccc2Cl)o1`: the inhibition is 14%.

(Values after PubChem BioAssay AID489017 (The Scripps Research Institute Molecular Screening Center, 2010).)
